Measured values published in PubChem BioAssay (NCI).
Compounds without any hit were thinned out: in the full panel of roughly 79,000, 15% have a hit. Rule as the data show it: active = growth inhibition above about 70%; inactive = the rest.

Key:
[1] = NCI Yeast Anticancer Drug Screen. Data for the rad50 strain (AID 155);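 also: 0% = growth of vehicle-only cultures of the same strain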; details: S. cerevisiae rad50 strain growth inhibition; at 50.0 µM; hits give high values
How it was run: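 Relative growth inhibition (compound vs vehicle) was measured in yeast with a defined repair-gene alteration.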

[2] = NCI Yeast Anticancer Drug Screen. Data for the mec2-1 strain (AID 157); details: S. cerevisiae mec2-1 strain, at 50.0 µM, hits give high values
How it was run: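 Strain: mec2-1 (DNA repair/cell cycle alteration). Compound exposure, then growth measured; inhibition expressed relative to vehicle.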

[3] = NCI Yeast Anticancer Drug Screen. Data for the sgs1 mgt1 strain (AID 161);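 also: 0% = growth of cultures given vehicle only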; details: S. cerevisiae sgs1 mgt1 strain, at 50.0 µM, hits give high values
How it was run: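 Mutant yeast exposed to compound; growth scored against vehicle-only wells.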

[4] = NCI Yeast Anticancer Drug Screen. Data for the cln2 rad14 strain (AID 165);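 also: 0% = growth equal to vehicle treated cultures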; details: S. cerevisiae cln2 rad14 strain, at 50.0 µM, hits give high values
How it was run: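 Compounds are applied to the cln2 rad14 yeast strain, and growth is then compared with that of vehicle-treated cultures to give inhibition.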

[5] = NCI Yeast Anticancer Drug Screen. Data for the bub3 strain (AID 167); details: S. cerevisiae bub3 mutant strain, at 50.0 µM, hits give high values
How it was run: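 Screening used yeast with an engineered genetic alteration affecting cell cycle control. Compound-exposed cultures were compared with vehicle cultures, and reduced growth was taken as inhibition.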

[6] = NCI Yeast Anticancer Drug Screen. Data for the mlh1 rad18 strain (AID 175); details: S. cerevisiae mlh1 rad18 strain growth inhibition; at 50.0 µM; hits give high values
How it was run: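 Read-out is yeast growth inhibition, calculated against vehicle-only controls. The compound was applied to a strain engineered with DNA damage repair alterations.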

Measured: growth inhibition

NC=O
inactive: [1] -9.45% | [2] 11.2% | [3] 7.1% | [4] -1.4% | [5] -0.15% | [6] -11.7%

C=C1C(C(=O)O)C1C(=O)O (stereo not given)
inactive: [1] 4.2% | [2] -11.8% | [3] 20.4% | [4] 3.6% | [5] 2.9% | [6] -2.25%

COc1ccc(C2C3=C(COC3=O)Oc3cc4c(cc32)OCO4)cc1OC (stereo not given)
inactive: [1] -21.5% | [2] -33% | [3] -17.9% | [4] -3.95% | [5] 5.45% | [6] -10.8%

CCCc1c(-c2ccccc2)nc(N)nc1-c1nc(N)nc(-c2ccccc2)c1CCC
inactive: [1] -1.75% | [2] -10.7% | [3] -12.4% | [4] 9.4% | [5] -2.25% | [6] -1.4%

CC(C)(C)C(=O)Nc1ccc(NS(=O)(=O)c2ccccc2)cc1
inactive: [1] 6.85% | [2] -4.3% | [3] 2.85% | [4] 1.8% | [5] 2.9% | [6] -21.1%

CCOC(=O)C(NC(=O)OCc1ccccc1)C(=O)O (stereo not given)
inactive: [1] -22.9% | [2] -27.4% | [3] -14.3% | [4] 7.7% | [5] 5.35% | [6] -14.7%

CCc1ccc(CC(=S)N2CCOCC2)cc1
inactive: [1] 4.2% | [2] 1.45% | [3] 5.55% | [4] -1.7% | [5] -15.9% | [6] -3.9%

CCO/C=C1\SC(=S)N(CCc2ccc(OC)c(OC)c2)C1=O
inactive: [1] -0.85% | [2] -6.85% | [3] -10.9% | [4] -2.2% | [5] -5.6% | [6] -10.5%

Cn1c(=O)[nH]c2c(c1=O)CCCS2
inactive: [1] 3.75% | [2] 6.4% | [3] 20.4% | [4] 0.65% | [5] -19.6% | [6] -10.1%

CN(C)c1ccc2oc3ccccc3c2c1
inactive: [1] -4.5% | [2] -4.5% | [3] -21.4% | [4] -23.9% | [5] 5.35% | [6] -26.4%

[Cl][Pt+2][Cl].[NH-]c1cccc(C(F)(F)F)c1.[NH-]c1cccc(C(F)(F)F)c1
inactive: [1] 2.1% | [2] 12.2% | [3] -6.35% | [4] 7.05% | [5] -22.8% | [6] -11.9%

CC1CCC(O)(C(C)(C(=O)O)c2ccccc2)CC1 (stereo not given)
inactive: [1] -19.7% | [2] -16.8% | [3] -5.65% | [4] -35.6% | [5] -54.8% | [6] -8.45%

CC(=O)c1ccc(C(=O)c2cccnc2)cc1
inactive: [1] -17% | [2] -9.2% | [3] -0.4% | [4] -49.3% | [5] -14.7% | [6] 7.4%

COC(=O)N/N=C/c1ccc(NC(C)=O)cc1
inactive: [1] 7.8% | [2] 0% | [3] -13.8% | [4] -75.6% | [5] -4.95% | [6] -5%

c1ccc(CNc2cnccn2)cc1
inactive: [1] -20.5% | [2] 10.7% | [3] -7.75% | [4] -22.1% | [5] -3.7% | [6] -4.95%

N#CCC(=O)c1ccccc1C(=O)O
inactive: [1] -4.45% | [2] -38.8% | [3] 4.7% | [4] 4.65% | [5] -6.2% | [6] 17.6%

c1ccc(C2(c3ccccc3)c3ccccc3-c3ccccc32)cc1
inactive: [1] -16.2% | [2] 17.4% | [3] 20.3% | [4] -17.9% | [5] -26.9% | [6] 2.2%

CC1CCc2[nH]nc(CC3CC(=O)NC(=O)C3)c2C1 (stereo not given)
inactive: [1] 15.9% | [2] -2.2% | [3] 10.8% | [4] 27.2% | [5] -7.35% | [6] 3.7%

COc1cc(Br)cc(OC)c1Oc1cc(OC)c(OC)c(OC)c1Br
inactive: [1] 45.8% | [2] 12.4% | [3] 36% | [4] 2.4% | [5] 10.8% | [6] 24.9%

CCCCCCCCCCCCSC(=O)NCCC
inactive: [1] -3.75% | [2] -2.05% | [3] 1.6% | [4] 0.05% | [5] 3.45% | [6] 1.4%

O=C(Nc1ccc(Cl)cc1)Nc1nnc(-c2ccccc2Br)o1
inactive: [1] 15.6% | [2] 18.6% | [3] 19.2% | [4] -15.4% | [5] -22.6% | [6] 8.3%

COc1cc(OC)c2c(=O)cc(-c3ccc(OC)c(OC)c3OC)oc2c1
inactive: [1] -31.8% | [2] -23.6% | [3] -30.1% | [4] -2.3% | [5] -18.4% | [6] -40.5%

CC(=O)c1c[nH]c(=O)c2cc3c(cc12)OCO3
inactive: [1] -42.8% | [2] -14.1% | [3] -7.85% | [4] -10.4% | [5] 12.8% | [6] -8.3%

O=C1NC2(CCCC2)C(=O)NC12CCCC2
inactive: [1] -21.1% | [2] -22.1% | [3] -1.45% | [4] -13.2% | [5] -26.2% | [6] 1.35%

NC1=NS(=O)(=O)Nc2nc(-c3ccc(Cl)cc3)c(-c3ccc(Cl)cc3)nc21
inactive: [1] -16.6% | [2] -17.2% | [3] -25% | [4] 3.45% | [5] -22% | [6] -24.8%

CN1CCCc2cccc(NC(=O)C3CCCNC3=O)c21 (stereo not given)
inactive: [1] -15.3% | [2] 1.35% | [3] -2.3% | [4] -32.8% | [5] 6.55% | [6] 9.75%

CC(=O)Oc1ccc(CCNC(c2ccccc2)c2ccccc2)cc1OC(C)=O
inactive: [1] 44% | [2] 13.2% | [3] 42.5% | [4] -7.6% | [5] -17.4% | [6] 38.3%

C=CCC1(/C(=C\CC)CCC)C(=O)NC(=O)N=C1N (stereo not given)
inactive: [1] 8.45% | [2] -0.3% | [3] 10% | [4] -36.8% | [5] -11.2% | [6] 8.3%

Nc1cn(C2CC(O)C(CO)O2)c(=O)[nH]c1=O (stereo not given)
inactive: [1] 0% | [2] -1.9% | [3] -2.5% | [4] 1% | [5] -4.4% | [6] -9.05%

COC(=O)CC1OCC=C2CN3CCC45C6=CC(=O)C(=O)C([N+](=O)[O-])=C6NC4C1C2CC35 (stereo not given)
inactive: [1] 0.8% | [2] -22.4% | [3] -15.4% | [4] 8.3% | [5] -4.8% | [6] -17.8%

COc1cccc(/C=C(\NC(C)=O)c2nc3ccc(Cl)cc3[nH]2)c1
inactive: [1] 1.8% | [2] -1.35% | [3] 8.75% | [4] 2.15% | [5] -3.85% | [6] 8.1%

CC(=O)NC(C)(CO)C(=O)O (stereo not given)
inactive: [1] 22.6% | [2] 12.7% | [3] 19.4% | [4] 13.4% | [5] 7.35% | [6] 14.1%

CC1(C)OC2COC(CN(N=O)C(N)=O)C2O1 (stereo not given)
inactive: [1] 15.2% | [2] -15.7% | [3] -8.15% | [4] -75% | [5] -17.4% | [6] 5.75%

Cc1cc2nc(Oc3ccccc3)nc(=O)n2o1
inactive: [1] 2.3% | [2] 0.4% | [3] 6.7% | [4] -2.05% | [5] 11.8% | [6] -9.2%

COc1ccc(Cc2cc3c(cc2OCC(=O)N2CCOCC2)OCO3)cc1
inactive: [1] -3.25% | [2] -9.5% | [3] -4.25% | [4] -37.7% | [5] 20.4% | [6] -3.3%

CN(C)CCN(C(=Nc1ccccc1)N1CCCC1)c1ccccc1
inactive: [1] -18.7% | [2] -30.8% | [3] -30.4% | [4] 17.1% | [5] 0.45% | [6] 4.5%

CC(=O)Oc1cccc(OC(=O)Nc2ccc(C)c(NC(=O)Oc3cccc(OC(C)=O)c3)c2)c1
inactive: [1] 26.2% | [2] 22.6% | [3] 9.75% | [4] 19.3% | [5] -0.4% | [6] 34.5%

CCCCCC(CSCC)C(=O)/C=C/c1ccccc1 (stereo not given)
inactive: [1] 8.3% | [2] 1.4% | [3] -7% | [4] -1.55% | [5] 18.6% | [6] 5.6%

O=C(O)/C=C(/CC(=O)O)c1ccc(O)cc1
inactive: [1] -14.9% | [2] -21.7% | [3] -9.9% | [4] -4.55% | [5] -18.6% | [6] -14.3%

O=C(/C=C/c1ccc(O)c(O)c1)OC1CC(O)(C(=O)O)CC(O)C1O (stereo not given)
inactive: [1] 4.75% | [2] 5.9% | [3] 7.85% | [4] 11.4% | [5] -2.75% | [6] 17.7%
